# Most compounds without a hit are left out; they make up all but 11% or so of the library.
# ALDH1A1 block – blocks purified human ALDH1A1 activity. Purified ALDH1A1, NADH fluorescence, propionaldehyde substrate. Potency, µM (doses to about 75.3 µM), for the others: top-dose activity, negative = inhibition, most hits filed as inhibitors. hit rate 7.3% among 220,000;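 further: potency means the concentration at half of the fitted maximal effect; plate controls were no enzyme wells and a reference inhibitor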
# PNC assembly inh – blocks assembly of the perinucleolar compartment; hit rate 3.1% among 140,000; activity change (PNC), negative = inhibition, % at 10 µM; PC3M PTB-GFP, PNC prevalence imaging, 16 h; hits give low values;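 active means readout at or below -70, meaning at least 70% loss of cells showing the perinucleolar compartment, a nuclear body marking cancer cells; inconclusive means readout between -30 and a set limit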;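 further: plate controls were DMSO wells for no effect and camptothecin positive control wells for full effect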
#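 Compounds are pinned in duplicate onto adhered PC3M cells stably expressing GFP-tagged PTB and incubated 16 h at 37 C. Cells are then fixed, nuclei stained with Hoechst, and PNC-positive cells counted.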
# HPGD block – inhibitors of human 15-hydroxyprostaglandin dehydrogenase (HPGD) | P15428 | purified HPGD, NADH fluorescence kinetic, PGE2 substrate | Potency, µM, for the others: at the highest dose activity change, negative = inhibition, usual class: inhibitors | hit rate 4.3% among 150,000; further: potency means the concentration at half of the fitted maximal effect
# Target sequence (P15428 whole entry, looked up): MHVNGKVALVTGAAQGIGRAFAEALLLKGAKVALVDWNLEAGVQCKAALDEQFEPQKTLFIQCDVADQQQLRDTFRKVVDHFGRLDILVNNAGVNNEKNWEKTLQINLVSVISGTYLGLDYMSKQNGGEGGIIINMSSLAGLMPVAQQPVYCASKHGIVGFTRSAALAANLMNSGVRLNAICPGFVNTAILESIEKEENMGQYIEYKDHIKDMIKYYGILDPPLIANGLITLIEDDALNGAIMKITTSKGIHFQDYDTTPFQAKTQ
#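 NADH formation kinetics: reaction with 30 uM PGE2 and 1 mM NAD+ (final), 20 nM enzyme, Tris-HCl pH 8 with Tween 20, after 15 min compound preincubation at room temperature. Fluorescence change, last versus first of five reads.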
# * hit, by the source's call; ? = inconclusive; . = not tested or not shown; [ ] = dose if it differs, or a comment. Unless noted, the call rests on the fitted dose curve; in most records, active means well fitted inhibition curve with a large enough effect (not every such curve was filed as active); inconclusive means small, poorly fitted or top-dose-only effect, or another doubt; inactive means no such curve, though single readings can be large or run the other way. Unless noted, on the % scale 0 is the no-effect control and ±100 the full control effect.
SMILES,ALDH1A1 block,PNC assembly inh,HPGD block
CCOC(=O)CCNC(=O)Nc1ccc2nc(C)n(Cc3ccc(Cl)cc3)c(=O)c2c1,?,-18,-22%
O=C(Nc1ccccc1)N1CC[C@@]2(CCCN(C(=O)c3ccncc3)C2)C1,1%,.,-4%
CCc1sc(NC(=O)CCC(=O)O)nc1-c1cc2ccccc2oc1=O,-12%,.,.
O=C(CN1C(=O)NC2(CCCCCCC2)C1=O)NCc1ccc2c(c1)OCO2,-1%,-19,32µM*
O=C(O)CCC(=O)c1ccc2sc3ccccc3c2c1,-6%[13.5 µM],.,-15%
COC(=O)[C@@]1(Cc2ccc(OC)cc2)[C@@H]2C(=CC(=O)[C@H]2CC(=O)C(=O)N(C)C)CN1C(=O)c1ccccc1,5%,-10,-1%
CC(=O)c1cccc(N2C(=O)C3C4CCC(C4=C(C)C)C3C2=O)c1 (centres undefined),6%,?,-2%
Cc1cc(C)n(-c2nnc(NCc3ccc(Cl)cc3)nn2)n1,2%,.,.
Cc1oc(C)c2c(=O)ccc3c(c12)OC(N)=C(C#N)C3c1ccccc1 (centres undefined),?,26,-11%
CCOC(=O)c1c(Cc2cccc(Cl)c2)c[nH]c1C,-15%,-9,-14%
NC1=NC(=O)/C(=C\c2cccs2)S1,13%,-13,-17%
CC(/C=C/c1ccc(C)o1)=C\C(=O)O,20µM*,6,-22%
CCNc1nc(NCC)nc(SCCOc2ccc(C)cc2)n1,?,-113*,-15%
CCOCCCNC(=O)c1ccc2c(=O)n(CCCOCC)c(=S)[nH]c2c1,-13%,.,.
Cc1ccc(S(=O)(=O)N2CCCN(S(=O)(=O)c3ccc4ccccc4c3)CC2)cc1,-3%,-100*,-15%
O=C(NCC1CCCO1)C1CC1(c1ccccc1)c1ccccc1 (centres undefined),22%,-19,-2%
COC(=O)c1cc(=O)n(Cc2cccs2)c(=Nc2ccc(F)cc2)s1,10µM*,.,.
CCN(CC)C(=S)SCC(=O)c1ccc(F)cc1,?,93,-8%
O=C(COc1ccc(Br)cc1)N1CCC(c2ccccc2)C1 (centres undefined),?,?,-13%
CN1CCC(N(C)C(=S)NCCc2ccccc2)CC1,6%,.,.
O=C1NC(c2ccccc2)(C(F)(F)F)C(=O)N1Cc1cccnc1 (centres undefined),-14%,-85*,-19%
CN(C)CCCN=c1c2ccccc2n(C)c2[nH]c(=O)n(C)c(=O)c12,-4%[13.5 µM],.,-1%
CCN1C(=O)[C@H]2[C@H]3[C@H](O)[C@H](O)C/C(=N/OCC[C@H]4C=C[C@H](OC(C)=O)[C@@H](COC(C)=O)O4)[C@@H]3CC[C@@H]2C1=O,-3%[13.5 µM],.,.
CC(=O)Nc1ccc(NC(=O)C(C)c2cccc(C(=O)c3ccccc3)c2)cc1 (centres undefined),?,30,-16%
COc1ccc(-n2ncc3c(=O)n(CC(=O)N4CCCc5ccccc54)cnc32)cc1,?,-10,?
SMILES,ALDH1A1 block,PNC assembly inh,HPGD block
CCn1c(SCC(=O)Nc2ccc(OC)cc2)nc2nc3c(cc2c1=O)COC(C)(C)C3,2µM*,.,.
CC1CC2C3CCC4=CC(=O)C=C[C@@]4(C)[C@]3(F)C(O)C[C@]2(C)[C@]1(O)C(=O)CO (some centres undefined),0%,.,-13%
COc1ccc(NC(=O)Cc2coc3ccc4ccccc4c23)cc1S(=O)(=O)N1CCOCC1,-7%,60,-13%
O=C(Nc1ncccc1O)c1c(O)c2ccccc2[nH]c1=O,0%,.,.
O=C(CNC(=O)c1ccco1)N/N=C/c1ccc(O)c([N+](=O)[O-])c1,-1%,2,-21%
Cc1ccccc1C(=O)Nc1ccccc1-n1cccc1,4%,?,-4%
COc1ccccc1NC(=O)CCC(=O)c1ccc(-c2ccccc2)cc1,-7%,-9,18µM*
O=c1c(F)cn(C2CCCO2)c(=O)n1Cc1c(Cl)cccc1Cl (centres undefined),-1%,-9,16µM*
COc1ccc(CC(=O)Nc2cccc(C(=O)Nc3cccc(C)c3)c2)cc1,1%,.,.
CCOC(=O)c1sc(N(Cc2ccccc2)C(=O)COC(=O)c2cnccn2)nc1C,-11%,.,.
CCCCCCCN(C(=O)CCl)c1ccccc1C,0.5µM*,?,-4%
O=C(O)c1cc(N/N=C/c2ccc(N3CCOCC3)s2)ccc1Cl,2.8µM*,38,?
CC1CCCCN1C(=S)NCCc1ccccc1 (centres undefined),-10%,14,-14%
CC(C)OC(=O)CSc1nnc(-c2cnccn2)n1-c1ccc(Cl)cc1,10µM*,28,-20%
CCn1cc(C(=O)NCc2ccccn2)c(=O)c2cc(F)c(N3CCN(C)CC3)cc21,?,1,-19%
Cc1ccc(C(=O)NC(O)C(Cl)Cl)cc1 (centres undefined),7%,71,25µM*
COc1cccc(-c2nccc(NC3CCNCC3)n2)c1,7%,.,-3%
COc1ccc2cnn(-c3ccccc3)c(=O)c2c1OC,-14%,-22,-17%
CCNC(=S)NNc1nc(N2CCCCC2)nc(N2CCOCC2)n1,-14%,.,.
CCOC(=O)N1CCC(NC(=O)c2cnn3c2NC(c2ccco2)CC3C(F)(F)F)CC1 (centres undefined),?,10,-9%
COc1ccccc1Cc1noc(COc2cccc(C)c2C)n1,3%,-135*,-7%
COC(=O)C1=C(C)NC(=O)/C1=C\c1cccs1,-9%,37,-1%
COCCN(C(=O)Nc1ccccc1)c1ccccc1C,6%,-100*,-7%
COc1ccc(S(=O)(=O)N2CCC(C(=O)N3CCc4ccccc4C3)CC2)cc1Cl,?,14,?
CN(C)C(=O)/C(=C/c1cn(-c2ccccc2)nc1-c1cccc([N+](=O)[O-])c1)NC(=O)c1ccccc1,?,5,-5%
SMILES,ALDH1A1 block,PNC assembly inh,HPGD block
N[C@@H](CC1=CS(=O)(=O)c2ccc(Cl)cc21)C(=O)O,-9%[13.5 µM],.,-9%
CCN(CC)c1ccc(/C=C/c2cc(-c3ccccc3)c3ccccc3n2)cc1,11µM*,.,.
COc1ccc(NC(=O)/C(Cl)=C(/Cl)S(=O)Cc2ccccc2)cn1 (centres undefined),13µM*,?,?
Cc1ccc(C(=O)CC(=O)c2ccc(C(C)(C)C)cc2)cc1,3%,.,.
CCOc1cc(C2C(C(=O)OC)=C(C)N=C3SC(C)C(=O)N32)ccc1OC(C)=O (centres undefined),7%,-18,-6%
CC(C)NC(=O)c1ccc(-n2nc(C(F)(F)F)c3c2CCCC3)cc1,7%,2,-7%
CCCNC(=O)c1nnsc1S(=O)c1ccc(Cl)cc1 (centres undefined),11µM*,.,.
COCCNC(=O)c1ccc(Cn2c(=S)[nH]c3cc4c(cc3c2=O)OCO4)cc1,-1%,?,13µM*
C=CCSC(=S)NC1CCS(=O)(=O)C1 (centres undefined),4%,21,-7%
O=C(Nc1ccn(Cc2ccc(Cl)cc2)n1)c1ccc2c(c1)OCO2,?,-82*,-20%
COC(=O)C/C=C/C(C)C(OCc1cccc(-c2ccccc2)c1)C1CCCCC1 (centres undefined),3%[13.5 µM],.,.
CS(=O)(=O)Nc1ccccc1C(=O)NCc1ccco1,?,35,?
CNC(=S)NNC(=O)c1cccc(C(F)(F)F)c1,0%,29,-14%
O=C(NCc1ccc2c(c1)OCO2)C12CN(Cc3ccccc3)CC1C(c1cccc([N+](=O)[O-])c1)=NO2 (centres undefined),?,-87*,-2%
COc1ccc(Nc2nc(N)nc(CSc3nnc(N)s3)n2)cc1,10%,-96*,-11%
CC1(c2ccccc2)NC(=O)N(CC(=O)NC(=O)NC2CCCC2)C1=O (centres undefined),13µM*,31,-10%
O=C(CN1CCCN(S(=O)(=O)c2ccc(Br)cc2)CC1)Nc1ccc2c(c1)OCO2,11µM*,16,-8%

# Screening results (PubChem)
